Laboratory results as given in PubChem BioAssay (NCI).
About 83,000 compounds went through this panel and 20% of them were active in at least one assay; those are over-represented in the sample as a whole.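 Negative percent growth values reflect cell death: -40 means 40% of the cells present at the start died, and -100 means all died.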 The source made the active and inactive calls. Rule for the calls: active = growth percent below 10; inactive = the rest.

Assays:
Experiment in all cases: NCI-60 one-dose screen, 48 h (100 = growth as untreated, 0 = no growth, -100 = all killed)
Conditions in all cases: 10 µM unless noted
NCI-H23 lung = system: NCI-H23 lung
NCI-H226 lung = system: NCI-H226 lung
NCI-H322M lung = system: NCI-H322M lung
HOP-62 NSCLC = system: HOP-62 NSCLC
NCI-H460 lung = system: NCI-H460 lung
HOP-92 NSCLC = system: HOP-92 NSCLC
NCI-H522 lung = system: NCI-H522 lung
A549/ATCC NSCLC = system: A549/ATCC NSCLC
786-0 renal = system: 786-0 renal
COLO 205 colon = system: COLO 205 colon

Measured: growth

Cc1ccc(Nc2nc(NCCO)c3ccccc3n2)cc1C
inactive: NCI-H23 lung 15.8% | NCI-H322M lung 55.5% | HOP-62 NSCLC 20.3% | HOP-92 NSCLC 89.7% | A549/ATCC NSCLC 13.6% | 786-0 renal 29%
active: NCI-H226 lung 1.03% | NCI-H460 lung -2.08% | NCI-H522 lung -21% | COLO 205 colon -65.7%

CC(C)c1[nH]ncc1-c1nc2ccc3[nH]ncc3c2c2c1CCCC2
active: COLO 205 colon 7.79%
inactive: NCI-H23 lung 32.7% | NCI-H226 lung 35.5% | NCI-H322M lung 39.7% | HOP-62 NSCLC 30.5% | NCI-H460 lung 16.1% | HOP-92 NSCLC 58.5% | NCI-H522 lung 41% | A549/ATCC NSCLC 13.9% | 786-0 renal 23.2%

COc1cc(Cn2c(-c3ccccc3)cc3c2-c2oncc2CC3)cc(OC)c1OC
inactive: NCI-H23 lung 48.4% | NCI-H226 lung 51% | HOP-62 NSCLC 39% | HOP-92 NSCLC 28% | A549/ATCC NSCLC 23.9% | 786-0 renal 32.7% | COLO 205 colon 14.5%
active: NCI-H322M lung -13.2% | NCI-H460 lung 9.75% | NCI-H522 lung 5.31%

C=CCn1c(SCC(=O)Nc2ccc(/C(C)=N\O)cc2)nnc1-c1cc(-c2ccc(Cl)cc2)nc2ccccc12
inactive: NCI-H23 lung 24.1% | NCI-H226 lung 50.7% | NCI-H322M lung 26.2% | HOP-62 NSCLC 49.6% | NCI-H460 lung 17.2% | HOP-92 NSCLC 50.4% | NCI-H522 lung 22.4% | A549/ATCC NSCLC 19.4% | 786-0 renal 23% | COLO 205 colon 27.8%

C/C(=N\NC(=S)Nc1ccccc1)c1ccccn1
inactive: NCI-H23 lung 59.8% | NCI-H226 lung 21.3% | NCI-H322M lung 20.9% | HOP-62 NSCLC 41.4% | NCI-H460 lung 17.3% | HOP-92 NSCLC 37.1% | NCI-H522 lung 12.6% | A549/ATCC NSCLC 45.7% | 786-0 renal 32.6% | COLO 205 colon 25.6%

O=C(Nc1ccccc1Cl)Oc1ccc2ccccc2c1
inactive: NCI-H23 lung 91.3% | NCI-H226 lung 88.2% | NCI-H322M lung 109% | HOP-62 NSCLC 92.9% | NCI-H460 lung 102% | HOP-92 NSCLC 101% | NCI-H522 lung 79.6% | A549/ATCC NSCLC 94.9% | 786-0 renal 90.9% | COLO 205 colon 118%

COc1cc2nccc(Oc3ccc(NC(=O)C4(C(=O)Nc5c(F)cc(F)cc5F)CC4)cc3)c2cc1Oc1ccc(N)cn1
active: HOP-92 NSCLC 2.04%
inactive: NCI-H23 lung 53.6% | NCI-H226 lung 37.7% | NCI-H322M lung 74.8% | HOP-62 NSCLC 67.7% | NCI-H460 lung 65.4% | NCI-H522 lung 55% | A549/ATCC NSCLC 48% | 786-0 renal 96.5% | COLO 205 colon 44.3%

C=CCn1c(C)nc2cc(Nc3nc(Nc4ccc5nc(C)n(CC=C)c5c4)nc4ccccc34)ccc21
inactive: NCI-H23 lung 94.2% | NCI-H226 lung 99.8% | NCI-H322M lung 109% | HOP-62 NSCLC 101% | NCI-H460 lung 117% | HOP-92 NSCLC 79.8% | NCI-H522 lung 99.1% | A549/ATCC NSCLC 96.3% | 786-0 renal 113% | COLO 205 colon 108%

O=C(CSc1ccc(Cl)cc1)Nc1ccc(-c2nc3ccccc3s2)c(Cl)c1
inactive: NCI-H23 lung 20.9% | NCI-H226 lung 77.4% | NCI-H322M lung 87.7% | HOP-62 NSCLC 75.3% | NCI-H460 lung 41.5% | NCI-H522 lung 28.2% | A549/ATCC NSCLC 48.8% | 786-0 renal 48.9% | COLO 205 colon 76.2%
active: HOP-92 NSCLC 6.61%

Cc1nc2n[nH]c(N)c2nc1C
inactive: NCI-H23 lung 102% | NCI-H226 lung 99.9% | NCI-H322M lung 93.1% | HOP-62 NSCLC 104% | NCI-H460 lung 111% | HOP-92 NSCLC 100% | NCI-H522 lung 93.9% | A549/ATCC NSCLC 99.2% | 786-0 renal 105% | COLO 205 colon 109%

CCCCc1n(Cc2ccc3ccccc3n2)cc[n+]1Cc1ccc2ccccc2n1
active: NCI-H23 lung 4.77% | HOP-92 NSCLC 4.31% | COLO 205 colon -34.4%
inactive: NCI-H226 lung 26.7% | NCI-H322M lung 41.4% | HOP-62 NSCLC 25.2% | NCI-H460 lung 16.5% | NCI-H522 lung 10% | A549/ATCC NSCLC 44.8% | 786-0 renal 56.9%

COC(=O)C1(C)COP(=O)(NC23CC4CC(CC(C4)C2)C3)OC1 (stereo not given)
inactive: NCI-H23 lung 106% | NCI-H226 lung 108% | NCI-H322M lung 99% | HOP-62 NSCLC 99% | NCI-H460 lung 103% | HOP-92 NSCLC 83.6% | NCI-H522 lung 89.5% | A549/ATCC NSCLC 99.7% | 786-0 renal 102% | COLO 205 colon 103%

Cc1ccc(NC(=O)c2nc(S(C)=O)oc2-c2ccc(F)cc2)cc1Nc1nccc(-c2cccnc2)n1 (stereo not given)
inactive: NCI-H23 lung 50% | NCI-H226 lung 51.7% | NCI-H322M lung 103% | HOP-62 NSCLC 58.2% | NCI-H460 lung 61.5% | HOP-92 NSCLC 96.2% | A549/ATCC NSCLC 95.4% | 786-0 renal 54.6% | COLO 205 colon 54%
active: NCI-H522 lung 7.97%

Cc1ccc(NC(=O)c2[nH]c(SCCN(C)C)nc2-c2ccc(F)cc2)cc1Nc1ccc2ncn(C)c(=O)c2c1
inactive: NCI-H23 lung 42.1% | NCI-H226 lung 63.9% | NCI-H322M lung 67% | HOP-62 NSCLC 58.5% | NCI-H460 lung 56.3% | HOP-92 NSCLC 38.7% | NCI-H522 lung 69.5% | A549/ATCC NSCLC 40.3% | 786-0 renal 72.8% | COLO 205 colon 14.5%

COc1cc2c(cc1I)-c1c(cc(OC)c(OC)c1OC)CC[C@@H]2NC(C)=O
active: NCI-H23 lung 4.9% | NCI-H460 lung 1.44% | NCI-H522 lung -22.3% | COLO 205 colon -52.8%
inactive: NCI-H226 lung 33.6% | NCI-H322M lung 61.6% | HOP-62 NSCLC 14.7% | HOP-92 NSCLC 43.7% | A549/ATCC NSCLC 28.3% | 786-0 renal 16.4%
